Assay [1] in a line: qHTS assay to identify small molecule agonists of the NFkB signaling pathway (AID 1159509; active = well fitted curve in the direction sought with a large enough effect in the signal ratio in the repeat runs, not every such curve was filed as active; the % refers to the signal ratio). The following applies: NFkB-bla ME-180 cells, beta-lactamase FRET ratio, 5 h; series mostly up to 61 µM. The method in brief: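 NFkB-bla ME-180 cells with a beta-lactamase reporter under an NF-kB response element were plated overnight, treated with compounds in DMSO for 5 hr at 37 C, then loaded with FRET substrate for 1.5 hr at room temperature.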

Assay [2] in a line: qHTS assay to identify small molecule agonists of the NFkB signaling pathway - cell viability counter screen (AID 1159515; calls by dose curve; also: nearly all actives have a fitted effect of over 55% in size). The conditions noted are these: NFkB-bla ME-180 viability, CellTiter-Glo luminescence, 5 h; series mostly up to 61 µM. The method in brief:
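Luminescence from CellTiter-Glo (30 min, room temperature) gives viability, measured in the same wells as the beta-lactamase reporter read. Cells were NFkB-bla ME-180, 2,000 per well, treated 5 hr with compounds.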
A general note: qHTS replaces the single test concentration by a dilution series.

The nature of assay [3]: qHTS assay to identify small molecule agonists of the endoplasmic reticulum stress response signaling pathway (AID 1159516; active = well fitted activation curve with a large enough effect in the signal ratio in the repeat runs, not every such curve was filed as active; the % refers to the signal ratio). The conditions noted are these: ESRE-bla HeLa, ER stress beta-lactamase reporter, 5 h; series mostly up to 61 µM. The procedure, abridged:
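Read-out is beta-lactamase cleavage of a FRET substrate (405 nm excitation; 460 and 530 nm emissions) in ESRE-bla HeLa cells after a 5 hr compound exposure at 37 C. Substrate incubation ran 2 hr at room temperature.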

A short description of assay [4]: qHTS assay to identify small molecule antagonists of the retinoid-related orphan receptor gamma (ROR-gamma) signaling pathway - cell viability counter screen (AID 1159520). Also: nearly all actives have a fitted effect of over 50% in size. The conditions noted are these: Tet-on RORgamma CHO cells viability, ATP luminescence, 16 h; series mostly up to 92.4 µM. The method in brief: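 Tet-on ROR gamma CHO cells (1,000/well) were plated 4 hr, given compounds in DMSO for 2 hr at 37 C, then induced with 1 uM final doxycycline for 16 hr. Viability was read as ATP by CellTiter-Glo luminescence after 30 min.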

Assay [5] addresses Nuclear receptor ROR-gamma (Homo sapiens) (UniProt P51449). Description: qHTS assay to identify small molecule antagonists of the retinoid-related orphan receptor gamma (ROR-gamma) signaling pathway (AID 1159521; also: top concentration of the series differs between compounds; nearly all actives have a fitted effect of over 50% in size). The conditions noted are these: Tet-on RORgamma CHO cells, RORE-luciferase, 16 h; series mostly up to 92.4 µM. The procedure, abridged: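 Tet-on ROR-gamma CHO cells with ROR response element-luciferase reporter; compounds added 2 hr before 1 uM doxycycline induction, then 16 hr at 37 C. Antagonism scored as decreased ONE-Glo luminescence.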

The nature of assay [6]: qHTS assay to identify small molecule agonists of the AP-1 signaling pathway - cell viability counter screen (AID 1159525; calls by dose curve; also: nearly all actives have a fitted effect of over 55% in size). The following applies: ME-180 AP-1-bla cells viability, ATP luminescence, 5 h; series mostly up to 76.8 µM. The method in brief:
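ME-180 AP-1-bla, 2500 cells/well, Opti-MEM + 0.5% dialyzed FBS; overnight 37 °C; cpd 15-pt titration, 5 h 37 °C; CellTiter-Glo 30 min RT; luminescence read; normalised to TOAB and DMSO controls.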

Assay [7] is described as follows: qHTS assay to identify small molecule agonists of the AP-1 signaling pathway (AID 1159526; calls by dose curve). The following applies: ME-180 (cervical carcinoma) AP-1-bla reporter, beta-lactamase FRET ratio, 5 h; series mostly up to 76.8 µM.
The target in assay [8] is Retinoic acid receptor RXR-alpha (Homo sapiens) (UniProt P19793). Description: qHTS assay to identify small molecule agonists of the RXR signaling pathway (AID 1159527; calls by dose curve; also: nearly all actives have a fitted effect of over 35% in size). The following applies: HEK293T RXRa-UAS-bla, beta-lactamase ratio, 16 h; series mostly up to 76.8 µM. The method in brief: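 GeneBLAzer RXR-alpha-UAS-bla HEK 293T cells in 2% charcoal-stripped FBS medium were exposed to compounds for 16 hr at 37 C in agonist mode. Beta-lactamase reporter read as 460/530 nm FRET ratio after 2 hr substrate loading.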

Assay [9] is described as follows: qHTS assay to identify small molecule agonists of the RXR signaling pathway - cell viability counter screen (AID 1159529). Also: nearly all actives have a fitted effect of over 50% in size. The following applies: RXR-alpha-bla HEK293T viability, CellTiter-Glo, 16 h; series mostly up to 76.8 µM. The procedure, abridged:
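RXR-alpha-UAS-bla HEK 293T cells in medium with 2% charcoal-stripped FBS were pre-incubated 5 hr, then compound-treated 16 hr at 37 C. Viability was read by CellTiter-Glo luminescence in the same wells as the beta-lactamase assay, with tetraoctyl ammonium bromide as positive control.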

Assay [10] in a line: qHTS assay to identify small molecule antagonists of the retinoic acid receptor (RAR) signaling pathway (AID 1159552; also: nearly all actives have a fitted effect of over 50% in size). The conditions noted are these: C3RL4 RARE luciferase reporter, retinol-stimulated, 6 h; series mostly up to 92.4 µM. The procedure, abridged: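 Retinol signaling pathway inhibitors screened in C3RL4 RARE-luciferase reporter cells seeded overnight at 37 C, then compounds added with 1 uM (final) retinol as pathway substrate. After 6 hr at 37 C, luciferase luminescence read after 30 min at room temperature.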

Assay [11] can be described thus: qHTS assay to identify small molecule agonists of the retinoic acid receptor (RAR) signaling pathway (AID 1159553). The conditions noted are these: C3RL4 RARE luciferase reporter, agonist, 6 h; series mostly up to 73.3 µM. The method in brief: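 Luminescence from a RARE-driven luciferase reporter in C3RL4 cells served as the read-out, measured after 30 min with detection reagent at room temperature. Compounds in DMSO were applied for 6 hr at 37 C following overnight seeding.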

A short description of assay [12]: qHTS assay to identify small molecule antagonists of the vitamin D receptor (VDR) signaling pathway - cell viability counter screen (AID 743225). Also: nearly all actives have a fitted effect of over 50% in size. The conditions noted are these: VDR-bla HEK293T viability, CellTiter-Glo luminescence, 16 h; series mostly up to 61 µM. The method in brief:
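VDR-UAS-bla HEK 293T cells were plated and incubated 4 h at 37C, then dosed with compound plus 3 nM (final) 1-alpha,25-dihydroxyvitamin D3 for 16 h. After the 2 h beta-lactamase read, viability in the same wells was read as CellTiter-Glo luminescence after 30 min at room temperature.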

The nature of assay [13]: qHTS assay to identify small molecule antagonists of the retinoid acid receptor (RAR) signaling pathway - cell viability counter screen (AID 1159551). Also: nearly all actives have a fitted effect of over 35% in size. The following applies: C3RL4 cells viability, ATP luminescence (CellTiter-Glo), 6 h; series mostly up to 92.4 µM. The method in brief:
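Luminescent ATP quantitation (CellTiter-Glo) gave cell viability in C3RL4 cells exposed to test chemicals for 6 h at 37 C alongside 1 uM final retinol.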

Assay [14] can be described thus: qHTS assay to identify small molecule antagonists of the estrogen related receptor (ERR) signaling pathway from Tox21 library - cell viability counter screen (AID 1224834). Also: nearly all actives have a fitted effect of over 30% in size. Also: potency is read from the fitted curve at half-maximal effect. The conditions noted are these: ERR reporter cells viability, CellTiter-Fluor, 17.5 h; series mostly up to 92.4 µM. The method in brief: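 Fluorescence from CellTiter-Fluor gives the viability read-out, taken 30 min after reagent addition. Before that, ERR cells seeded 6 h earlier were incubated with compounds for 17.5 h at 37 C.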

Assay [15] in a line: qHTS assay to identify small molecule antagonists of the estrogen related receptor (ERR) signaling pathway - cell viability counter screen (AID 1224818). The conditions noted are these: ERR reporter cell line viability counter screen; series mostly up to 46.1 µM. The procedure, abridged:
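Multiplexed counter screen to separate cytotoxic compounds from true ERR modulators. ERR cells received DMSO-dissolved compounds after a 6 h pre-incubation, were exposed 17.5 h at 37 C, then assayed with CellTiter-Fluor fluorescence.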

Assay [16] can be described thus: qHTS assay to identify small molecule antagonists of the estrogen related receptor (ERR) signaling pathway (AID 1224819). The conditions noted are these: ERR reporter cell line, luciferase inhibition; series mostly up to 46.1 µM. The method in brief: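 Seed ERR cells 2,000/well; rest 6 h at 37 C/5% CO2; pin compounds in DMSO; incubate 18 h at 37 C; add One-Glo; wait 30 min at room temperature; measure luminescence.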

Assay [17] is described as follows: qHTS assay to identify small molecule agonists of the estrogen related receptor (ERR) signaling pathway (AID 1224820). The conditions noted are these: ERR reporter cell line, luciferase agonist mode; series mostly up to 46.1 µM. The method in brief: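 ERR reporter cells (NTP line) plated 2,000/well, incubated 6 h at 37 C/5% CO2, then pinned with compounds in DMSO and held 18 h at 37 C. One-Glo added; luminescence read after 30 min at room temperature.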

Assay [18] is described as follows: qHTS assay to identify small molecule antagonists of the estrogen related receptor signaling pathway with the pleiotropic PPARgamma coactivator (PGC) cell viability counter screen (AID 1224822). The following applies: ERR/PGC reporter cell line viability counter screen; series mostly up to 46.1 µM. The procedure, abridged: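 Cells: PGC/ERR, 2,000/well, 1536-well format. Pre-incubation 6 h, 37 C/5% CO2. Compound exposure 17.5 h, 37 C. Detection: CellTiter-Fluor, 30 min, fluorescence.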

Assay [19] is described as follows: qHTS assay to identify small molecule agonists of the estrogen related receptor signaling pathway with the pleiotropic PPARgamma coactivator (PGC) (AID 1224823). The conditions noted are these: ERR/PGC reporter cell line, luciferase agonist mode; series mostly up to 46.1 µM. The procedure, abridged:
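PGC/ERR reporter cells were seeded, rested 6 h at 37 C/5% CO2, then exposed to compounds in DMSO by pin transfer for 18 h at 37 C. Luciferase activity was read as luminescence after One-Glo reagent and 30 min at room temperature.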

Records with an inconclusive call do not appear. The source made the active and inactive calls. Unless noted, calls follow the shape of the dose curve; as a rule, active = well fitted curve in the direction sought with a large enough effect in the repeat runs; inconclusive = weak or mixed curves; inactive = no such curve, though single readings can be large; an effect the other way counts as inactive or inconclusive.

Results on nine compounds are retold here after PubChem BioAssay (Tox21).

Chain of Retinoic acid receptor RXR-alpha (Homo sapiens) (P19793 whole entry, looked up): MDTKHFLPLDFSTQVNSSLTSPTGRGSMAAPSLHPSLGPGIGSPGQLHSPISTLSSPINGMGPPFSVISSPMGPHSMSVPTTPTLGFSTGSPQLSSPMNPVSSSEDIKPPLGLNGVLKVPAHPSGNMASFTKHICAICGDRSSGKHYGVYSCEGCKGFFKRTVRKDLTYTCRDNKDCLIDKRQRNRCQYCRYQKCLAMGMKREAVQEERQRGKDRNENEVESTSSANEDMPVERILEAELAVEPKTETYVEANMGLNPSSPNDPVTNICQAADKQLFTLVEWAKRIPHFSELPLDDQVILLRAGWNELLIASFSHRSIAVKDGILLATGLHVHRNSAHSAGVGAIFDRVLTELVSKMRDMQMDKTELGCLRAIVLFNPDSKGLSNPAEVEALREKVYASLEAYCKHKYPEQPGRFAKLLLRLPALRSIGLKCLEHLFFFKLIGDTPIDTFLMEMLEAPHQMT

As to `Nc1c(Br)cc([N+](=O)[O-])cc1[N+](=O)[O-]`, the outcome in [1], in [2], in [3] and in assay [7] was inactive. The Potency result in assay [4], in [5], in assay [6], in [8], in assay [9] and in assay [10] was “inactive” each time. In assay [11], the Potency entry is “inactive”.
As to `CCNc1nc(NC(C)C)nc(OC)n1`, the compound was called inactive in [12], in [1], in [2], in assay [3] and in assay [7]. The Potency result in assay [4], in assay [5], in [6], in assay [9], in assay [13] and in assay [14] was “inactive” each time.
Turning to `C[C@@H]1CN(C2CCC(C#N)(c3ccc(F)cc3)CC2)CC[C@]1(C(=O)O)c1ccccc1` (some centres undefined), the compound was called inactive in assay [12], in [1], in assay [2], in assay [3] and in [7]. Also, the Potency entry in assay [4], in assay [5], in assay [6], in assay [9], in [13] and in assay [14] was “inactive” each time.
As to `COP(=S)(OC)Oc1ccc(S(N)(=O)=O)cc1`, the result in assay [12], in [1], in [2], in [3] and in assay [7] was inactive. Also, the Potency entry in assay [4], in assay [5], in [6], in assay [9], in assay [13] and in assay [14] was “inactive” throughout.
For the compound `C[C@]12CC[C@H]3[C@@H](CCC4=CC(=O)CC[C@@]43C)[C@@H]1CC[C@@H]2C(=O)O`, the result in assay [1], in [2], in assay [3] and in [7] was inactive. In addition, the Potency result in assay [5], in assay [6], in [9], in assay [13], in assay [10] and in assay [11] was “inactive” in each case. Also, the Potency result in [14] is “inactive”.
Consider `Nc1cc(Cl)ccc1O`, for which the result in [12], in assay [1], in [2] and in assay [3] was inactive. Further, the Potency entry in assay [4], in assay [5], in assay [6] and in [13] was “inactive” in each case. Further, in assay [14], the Potency was 33.3 µM (active).
Turning to `CC(=O)[C@H]1CC[C@H]2[C@@H]3CC[C@H]4C[C@H](O)CC[C@]4(C)[C@H]3C(=O)C[C@]12C`, the compound was classed as inactive in assay [12], in assay [1], in [2], in [3], in assay [7] and in [15]. The call in assay [16], in assay [17], in assay [18] and in assay [19] was inactive. For the same compound, the Potency result in assay [4], in assay [6], in assay [8], in assay [13], in [10] and in [11] was “inactive” in each case. Also, the Potency entry in assay [14] is “inactive”.
In the case of `Nc1cnn(-c2ccccc2)c(=O)c1Cl`, the result in assay [12], in assay [1], in [2], in assay [3] and in assay [7] was inactive. Moreover, the Potency entry in [4], in [5], in assay [6], in assay [13] and in assay [14] was “inactive” in each case.
As to `NC(=S)C(N)=S`, the compound was classed as inactive in assay [12], in assay [1], in [2], in [3] and in assay [7]. The Potency result in assay [4], in [5], in assay [6], in assay [9], in [13] and in assay [10] was “inactive” in each case. Also, the Potency entry in assay [11] and in assay [14] was “inactive” throughout.
